The values below come from PubChem BioAssay.

Records with an inconclusive call do not appear. The source made the active and inactive calls. Unless noted, no stated cut-off is given here; in the data, active means inhibition above about 30%; inactive means the rest.

In general, viability refers to a read-out of living cells in per cent, often relative to untreated cells. By inhibition is commonly meant the relative decrease from the control value, in per cent.

Assay [1] is described as follows: Her2 expression decrease, cell viability multiplex – SKBR3 breast tumor cells, AlphaScreen, ATP viability, primary screen (AID 461;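 active means Her2 level under about 52% in both replicate screens, with viability over 70% of control, limit read from the data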;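 on Her2 level: lower value means less Her2 protein in the cells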;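 on viability: percent of carrier control wells set as 100% viability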). Particulars: SKBR3 Her2 protein level, 18-24 h, measured here: SKBR3 viability, ATP luminescence, at 10 µM.
Assay [2] deals with Receptor tyrosine-protein kinase erbB-2 (Homo sapiens) (UniProt P04626). The description is as above. Particulars: 18-24 h, at 10 µM, stronger effect = lower value.
A short description of assay [3]: reduced viability of SK-BR-3 breast cancer cells – cell-based, 24 h, human, pilot screen (AID 572;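 active means viability at or below 10% of carrier control in both of two separate runs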;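 further: compound exposure lasted between 18 and 24 h rather than exactly 24 h; 100% = carrier-treated control wells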). Particulars: SK-BR-3 viability, CellTiter-Glo luminescence, at 10 µM, stronger effect = lower value. A general note: In ATP-based viability assays light output follows the ATP content of the culture.
A short description of assay [4]: HUVEC growth inhibition – cell-based, human, primary screen (AID 575;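 active means viability at or below 30% in both replicate assays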;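 further: 100% = median of untreated cell wells with 0.1% DMSO on each plate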). Particulars: HUVEC proliferation, CellTiter-Glo luminescence, 72 h; at 10 µM; stronger effect = lower value.
Assay [5] in a line: H69AR cell proliferation blockers – human, duplicate replicates, primary screen (AID 580;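 active means viability at or under a set limit in both replicates, limit being median viability minus 3 SD, cut at about 48% in these data, passing the limit was not always enough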;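 further: 100% = mean luminescence of untreated wells and 0% = no signal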). Particulars: H69AR lung tumor cells viability, ATP luminescence, 72 h; at 10 µM; stronger effect = lower value.
Assay [6] can be described thus: MRP1 drug-resistance reversers in H69AR cells – cell-based, doxorubicin co-treatment, pilot screen (AID 601;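 active means viability loss from added drug above about 55%, and viability with drug at most 40%, in both replicates, limit read from the data, passing the limit was not always enough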). Particulars: CellTiter-Glo, 72 h, at 10 µM; for differential viability (reversal): stronger effect = higher value.
Assay [7] in a line: yeast transport mutant growth inhibition pilot in 384-well plates, post-Golgi transport modulator project (AID 636; in the data active means inhibition above about 31%). Particulars: absorbance 615 nm, about 18 h, stronger effect = higher value.
Assay [8] is described as follows: growth suppression of yeast trafficking mutant, preliminary HTS, modulators of trafficking downstream of Golgi apparatus project, 1536-format plate, OD 615 nm (AID 637). Particulars: yeast transport mutant growth, absorbance 615 nm, 18 h; stronger effect = higher value.
A short description of assay [9]: S. cerevisiae growth inhibition in permissive medium (OD615), pilot counter-assay for S. cerevisiae lifespan shortening project, permissive growth control (AID 705;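 active means growth inhibition above 25% in both replicates, a cutoff set 3 SD above the mean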). Particulars: OD615, 24 h, at 10 µM, stronger effect = higher value.
Assay [10] is described as follows: S. cerevisiae growth inhibition in restrictive medium, OD615, pilot screen, restrictive growth control, yeast lifespan reduction project (AID 706;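 active means growth inhibition above a set limit, 3 SD over mean compound inhibition, in both replicates, cut at about 43% in these data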;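 further: modified DeaD lifespan yeast strain shifted to restrictive glucose medium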). Particulars: OD615, 48 h, at 10 µM, stronger effect = higher value.
A short description of assay [11]: doxorubicin toxicity protection in MRP-1 cells – H69AR cells, CellTiter-Glo, duplicate, MRP-1 activator project, pilot screen (AID 807;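 active means viability increase at or above a cutoff of the median across tested compounds plus 3 SD, cut at about 8.5% in these data, passing the limit was not always enough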;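 further: compound pretreatment 18-22 h then 72 h combined with doxorubicin; 0% = doxorubicin alone and 100% = vehicle without doxorubicin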). Particulars: H69AR viability with doxorubicin, CellTiter-Glo luminescence; at 10 µM; stronger effect = higher value.
Assay [12] in a line: viability of HCT116 without oncogenic beta-catenin – human colon tumor cells, pilot screen (AID 823;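 active means cell viability at or below a set limit in both duplicate runs, the limit being the all-compound median minus 4 SD, cut at about 23% in these data, passing the limit was not always enough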;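 further: 0% = wells killed by 20 µM Hyamine and 100% = untreated DMSO cell wells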). Particulars: HCT116 beta-catenin knockout viability, CellTiter-Glo, 60 h; at 10 µM; stronger effect = lower value.
Assay [13] in a line: viability of PTEN-null HCT116 cells – cell-based, HCT116 clonal line, CellTiter-Glo, pilot screen (AID 824;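 active means viability at or below 27.92% in each of two runs, the all-compound median minus 4 SD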;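 further: 0% = 20 µM Hyamine control and 100% = vehicle cell control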). Particulars: HCT116 PTEN-deleted viability, 60 h, at 10 µM, stronger effect = lower value.
Assay [14] is described as follows: RAM pathway blockade in budding yeast – dse1pr::URA3 reporter, 5-FOA selection, pilot screen (AID 869;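 active means inhibition over a set limit, the all-compound mean plus 3 SD, in both replicate runs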;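 further: 0% = DMSO wells with no growth and 100% = 10 µM 1-NA-PP1 with full growth; RAM network block rescues cells from 5-FOA so hits raise OD615 growth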). Particulars: S. cerevisiae dse1pr::URA3 5-FOA growth, OD615, 2 d; at 10 µM; stronger effect = higher value; strain carries analog-sensitive mutant Cbk1 kinase.
The mark [15] stands for this setting: H69AR cells + 2 uM doxorubicin, measured here: viability with 2 uM doxorubicin, stronger effect = lower value.
Setting [16] is: H69AR cells, compound alone cytotoxicity.

Receptor tyrosine-protein kinase erbB-2 (Homo sapiens), sequence (P04626 whole entry, looked up): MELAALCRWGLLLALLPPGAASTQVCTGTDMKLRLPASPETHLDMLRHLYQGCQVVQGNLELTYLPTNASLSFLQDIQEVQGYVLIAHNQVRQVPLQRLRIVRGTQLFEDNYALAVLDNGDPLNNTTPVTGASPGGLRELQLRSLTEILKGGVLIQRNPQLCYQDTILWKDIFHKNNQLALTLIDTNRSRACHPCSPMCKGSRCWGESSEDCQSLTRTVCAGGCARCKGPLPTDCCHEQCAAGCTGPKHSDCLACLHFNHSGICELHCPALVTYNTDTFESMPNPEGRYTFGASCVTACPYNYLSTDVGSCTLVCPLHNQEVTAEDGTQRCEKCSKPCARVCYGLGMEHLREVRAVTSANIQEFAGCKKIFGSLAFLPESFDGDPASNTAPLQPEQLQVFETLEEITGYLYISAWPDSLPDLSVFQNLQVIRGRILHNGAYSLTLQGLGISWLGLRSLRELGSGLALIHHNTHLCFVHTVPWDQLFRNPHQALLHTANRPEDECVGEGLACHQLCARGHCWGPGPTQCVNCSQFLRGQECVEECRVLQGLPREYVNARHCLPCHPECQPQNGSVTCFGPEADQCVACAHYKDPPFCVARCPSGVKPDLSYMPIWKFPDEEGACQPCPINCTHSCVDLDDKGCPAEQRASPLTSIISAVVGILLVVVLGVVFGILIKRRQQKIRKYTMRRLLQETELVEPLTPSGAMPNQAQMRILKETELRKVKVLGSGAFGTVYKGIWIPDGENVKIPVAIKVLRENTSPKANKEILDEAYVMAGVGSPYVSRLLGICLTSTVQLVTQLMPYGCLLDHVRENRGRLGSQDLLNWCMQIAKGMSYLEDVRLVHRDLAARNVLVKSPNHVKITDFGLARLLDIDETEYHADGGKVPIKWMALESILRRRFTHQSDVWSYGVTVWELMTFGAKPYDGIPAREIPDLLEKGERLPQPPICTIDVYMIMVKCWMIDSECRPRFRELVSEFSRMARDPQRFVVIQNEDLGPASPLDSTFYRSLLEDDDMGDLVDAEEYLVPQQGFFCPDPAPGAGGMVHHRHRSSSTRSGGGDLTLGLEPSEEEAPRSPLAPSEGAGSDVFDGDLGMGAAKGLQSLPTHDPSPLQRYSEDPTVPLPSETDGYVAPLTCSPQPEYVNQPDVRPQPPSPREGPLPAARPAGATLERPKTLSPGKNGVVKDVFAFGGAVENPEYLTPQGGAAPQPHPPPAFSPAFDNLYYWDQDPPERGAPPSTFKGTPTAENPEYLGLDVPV

For the compound `CCOC(=O)N1CCN(CC(=O)Nc2c(C(=O)OC)[nH]c3cccc(Cl)c23)CC1`, the viability in assay [1] was 102%; in assay [3] it was 102% (inactive); in assay [4] it was 91.9% (inactive); in assay [5], 86.6% (inactive); in assay [6] (setting [15]), 87.8%; in [6] (setting [16]), 86.6%. The Her2 level in assay [2] is 97.5% (inactive). Besides, the differential viability (reversal) in assay [6] (H69AR cells + 2 uM doxorubicin) is -1.14% (inactive). Besides, the inhibition in assay [7] was -6.08% (inactive); in [8] it was 8.5% (inactive).
Take `CCCCn1c(CN(C)Cc2ccccc2)nc2c1c(=O)n(C)c(=O)n2C`: the viability was 83% in assay [1]; 83% (inactive) in [3]; 71.1% (inactive) in [4]; 71.6% (inactive) in [5]; 79.6% in [6] (setting [15]); 71.6% in assay [6] (setting [16]). For the same compound, the Her2 level in assay [2] is 101% (inactive). In addition, the differential viability (reversal) in [6] (H69AR cells + 2 uM doxorubicin) is -7.99% (inactive). Also, the inhibition in [7] was -3.24% (inactive); in assay [8], -0.63% (inactive).
For the compound `CC(NC(=O)c1cn(C)c2ccc(S(=O)(=O)N3CCCC3)cc2c1=O)c1ccc2c(c1)OCCO2` (configuration not stated), the viability in assay [1] was 89%; in [3] it was 89% (inactive); in assay [4], 85.6% (inactive); in [5] it was 77.8% (inactive); in assay [6] (setting [15]), 44%; in assay [6] (setting [16]), 77.8%. Besides, the viability in assay [12] is 75.5% (inactive); in assay [13], 76% (inactive). Also, the Her2 level in [2] was 78.5% (inactive). In addition, in [6] (H69AR cells + 2 uM doxorubicin), the differential viability (reversal) is 33.8% (inactive). The inhibition in assay [7] was -6.22% (inactive); in assay [8], 4.75% (inactive); in assay [14] it was 2.6% (inactive). The values for the growth inhibition in assay [9] and in [10] were -9.02% (inactive) and -24.8% (inactive), respectively. The viability increase in assay [11] is -4.7% (inactive).
As for `Cc1cc(NC(=O)C23CCC(C)(C(=O)O2)C3(C)C)no1` (configuration not stated), the viability in assay [1] was 108%; in [3], 108% (inactive); in [4] it was 96.7% (inactive); in [5], 97.5% (inactive); in [6] (setting [15]) it was 89.2%; in assay [6] (setting [16]), 97.5%. For the same compound, the Her2 level in [2] was 93% (inactive). Also, the differential viability (reversal) in assay [6] (H69AR cells + 2 uM doxorubicin) is 8.27% (inactive). The inhibition in assay [7] is -0.78% (inactive); in assay [8] it was 0.63% (inactive).
As to `O=C(CCCN1C(=O)c2ccccc2C1=O)N1CCC(c2ccccc2)C1` (configuration not stated), the viability in [1] was 110%; in [3], 110% (inactive); in [4] it was 114% (inactive); in [5] it was 96.4% (inactive); in [6] (setting [15]) it was 97.8%; in [6] (setting [16]) it was 96.4%. For the same compound, the Her2 level in assay [2] was 108% (inactive). In assay [6] (H69AR cells + 2 uM doxorubicin), the differential viability (reversal) was -1.44% (inactive). The figures for the inhibition in assay [7] and in [8] were -5% (inactive) and 0.33% (inactive), respectively.
Turning to `O=C(NCc1nnc(SCC(=O)N2CCC(Cc3ccccc3)CC2)o1)c1ccccc1F`, the viability is 85% in [1]; 85% (inactive) in [3]; 74.5% (inactive) in [4]; 98.8% (inactive) in assay [5]; 94.8% in [6] (setting [15]); 98.8% in [6] (setting [16]). Besides, the results for the viability in [12] and in [13] were 90.2% (inactive) and 92.2% (inactive), respectively. Moreover, the Her2 level in assay [2] was 96.5% (inactive). Also, the differential viability (reversal) in assay [6] (H69AR cells + 2 uM doxorubicin) is 3.91% (inactive). In addition, the inhibition in [7] was 1.6% (inactive); in assay [8], 3.11% (inactive); in assay [14] it was 1.69% (inactive). Also, the growth inhibition is 5.21% (inactive) in assay [9] and 17.2% (inactive) in [10]. The viability increase in assay [11] is -0.76% (inactive).
Regarding `CCOC(=O)N1CCC(NC(=O)c2ccc(OC)c(CN3CC(=O)N4CCCC4C3=O)c2)CC1` (configuration not stated), the viability in assay [1] was 93.5%; in assay [3] it was 93.5% (inactive); in [4], 111% (inactive); in [5], 96% (inactive); in [6] (setting [15]), 85.9%; in assay [6] (setting [16]), 96%. The Her2 level in assay [2] was 93% (inactive). For the same compound, in [6] (H69AR cells + 2 uM doxorubicin), the differential viability (reversal) was 10% (inactive). In addition, the results for the inhibition in [7] and in [8] were -5.92% (inactive) and -3.49% (inactive), respectively.
